From PubChem BioAssay AID2057 (The Scripps Research Institute Molecular Screening Center, 2009) come the findings set out here.

The term inhibition denotes the drop in the measured response relative to a control, in per cent.

Screen size: about 320,000 compounds; about 2,100 (0.66%) were called active. The sample as a whole holds a higher share of actives than the screen did. Unmarked numbers belong to inactive results.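 How the source made its calls: active means inhibition above the mean inhibition of all tested compounds plus 3 SD, set per campaign (cut at about 40% in these data); inactive means the rest.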

The target in the assay is Induced myeloid leukemia cell differentiation protein Mcl-1 (Homo sapiens) (UniProt Q07820). As to the kind of experiment: MCL1-BIM peptide interaction disruptors – biochemical, fluorescence polarization, primary screen (AID 2057).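 Further: 0% = DMSO wells and 100% = unlabeled Bim-BH3 peptide control; higher means more loss of mP so more displacement of Bim peptide.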 The settings on record: GST-MCL1 / FITC-Bim-BH3 fluorescence polarization; at 10.9 µM; hits give high values.
Sequence of Induced myeloid leukemia cell differentiation protein Mcl-1 (Homo sapiens) (Q07820 whole entry, looked up): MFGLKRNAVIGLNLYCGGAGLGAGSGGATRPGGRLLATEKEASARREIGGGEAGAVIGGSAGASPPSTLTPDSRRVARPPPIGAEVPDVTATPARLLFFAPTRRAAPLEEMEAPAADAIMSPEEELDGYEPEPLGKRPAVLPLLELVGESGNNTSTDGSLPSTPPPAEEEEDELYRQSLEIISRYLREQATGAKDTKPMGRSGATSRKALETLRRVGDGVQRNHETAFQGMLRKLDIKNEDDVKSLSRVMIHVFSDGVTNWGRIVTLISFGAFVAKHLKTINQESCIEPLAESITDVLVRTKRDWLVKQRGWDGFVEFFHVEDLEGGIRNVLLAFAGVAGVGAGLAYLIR
Take `Cc1cc(N2C(=O)C(O)=C(C(=O)c3ccc(C)o3)C2c2ccc(OCc3ccccc3)cc2)no1` (stereo not given): the inhibition was 10.4%.

Consider `COc1ccc(Cl)cc1NC(=O)CCS(=O)(=O)c1ccc(Br)cc1`, for which the inhibition was 42.9% (active).

In the case of `Cc1ccc2nnn(Cc3cccc(C(C)(C)C)c3O)c2c1`, the inhibition was -0.36%.

As for `C=CCNc1nnc(C)c2ccccc12`, the inhibition was -0.12%.

For the molecule `O=C(Cn1cnc2ccccc21)Nc1ccccc1-c1ccccc1`, the inhibition was 6.02%.

As to `Cc1cc(C)cc(NC(=O)NCc2ccccn2)c1`, the inhibition was 1.97%.

As to `O=C(CNC(=O)Cc1ccccc1)N=Nc1c(O)[nH]c2ccc(Br)cc12`, the inhibition was 4.04%.

Turning to `Cc1cccc(C)c1Nc1c(-c2ccccc2O)nc2ncccn12`, the inhibition was 0.37%.

As for `COc1ccc(CNc2nc3c(c(=O)[nH]c(=O)n3C)n2Cc2ccccc2)cc1`, the inhibition was 5.54%.

For the molecule `Cc1ccc2nc(COc3ccc(N(C)S(=O)(=O)c4ccccc4)cc3)cc(=O)n2c1`, the inhibition is 42% (active).

In the case of `CC/C(C)=N/Nc1nc2sc3c(c2c(=O)[nH]1)CC(C)(C)OC3`, the inhibition was 85% (active).

Regarding `O=C(O)c1ccc2c3c(cccc13)C(=O)N(OS(=O)(=O)c1ccccc1)C2=O`, the inhibition is -8.23%.

For the molecule `CN1CCc2nc(SC(C(=O)O)c3ccccc3)c(C#N)c(-c3cccs3)c2C1` (stereo not given), the inhibition was 45.7% (active).

As to `Cc1cc(O)c(Sc2ccccc2)c(=O)o1`, the inhibition was 2.06%.

As for `Cn1c(-c2ccc(C(F)(F)F)cc2)cc2onc(-c3ccccc3)c2c1=O`, the inhibition is 4.36%.

On to `CN(C)/C=C1/Nc2ccccc2C1=O`, for which the inhibition is 5.28%.

`CC1CCCN(C(=O)c2cc(-c3ccco3)nc3ccccc23)C1` (stereo not given): the inhibition was 7.17%.

Take `OCC1(Cc2ccccc2C(F)(F)F)CCN(Cc2ccncc2)CC1`: the inhibition is 4.27%.

Consider `CC(=O)c1ccc(NC(=O)CCc2nnc3ccc(NCc4ccco4)nn23)cc1`, for which the inhibition is 2.1%.

In the case of `COCCn1c(SCC(=O)Nc2nc(C)cs2)nnc1C(C)C`, the inhibition is -2.37%.

For `Cn1c(Nc2ccccc2)cc(=O)n(C)c1=O`, the inhibition is -3.95%.

For the molecule `NC(=O)C1=C[C@@H](c2ccc3c(c2)OCO3)C[C@@H](OCCCCO)O1`, the inhibition is 12.6%.

Regarding `CCCCC(NC(=O)c1cccc(Br)c1)C(=O)O` (stereo not given), the inhibition is -0.19%.

As for `COc1ccc(C(=O)NCCNc2ccc([N+](=O)[O-])cn2)cc1`, the inhibition was -2.53%.

Take `C=CCN1C=C2C(=O)C(C)(OC(=O)CCc3ccccc3)C(=O)C=C2C=C1c1ccc(C#N)cc1` (stereo not given): the inhibition is 23.9%.

For `COc1cc(/C=N\Nc2ccc([N+](=O)[O-])cn2)ccc1OCC(=O)O`, the inhibition is -10.5%.

On to `Cc1cc2ccccc2n1CCNC(=O)COc1ccc2ccccc2c1`, for which the inhibition is 2.6%.

On to `COc1ccc(CN2C(=O)C(C)S/C2=N/N=C/c2ccco2)cc1` (stereo not given), for which the inhibition was 4.92%.

In the case of `Cc1nn(C(=O)c2ccoc2C)c(N)c1-c1ccccc1`, the inhibition was 193% (active).

Take `O=C(CSc1ncccn1)N1CCCC1`: the inhibition is 9.67%.

For the molecule `Cc1ccc(/C=C(\C#N)C(=O)Nc2cccc3ncccc23)o1`, the inhibition is 138% (active).

With `O=C1c2ccccc2C(=O)c2c1cccc2N1CCN(CCO)CC1`, the inhibition was 60.6% (active).

On to `CCOC(=O)c1oc2c(CN3CCN(CCO)CC3)c(O)c(CC)cc2c(=O)c1-c1nc2ccccc2s1`, for which the inhibition is -0.61%.

With `O=[N+]([O-])c1cc([N+](=O)[O-])c(Oc2cc(F)cc(F)c2F)cc1NN1CCCCC1`, the inhibition is -1.7%.

Turning to `COc1ccc2ccccc2c1CNCc1ccccn1`, the inhibition was 4.21%.

As to `O=c1c2ccccc2oc2nc(C3CCCCC3)n(Cc3ccco3)c(=O)c12`, the inhibition was 2.28%.

On to `O=C(Nn1c(-c2ccc(Cl)cc2)nc2ccccc2c1=O)c1cccnc1Cl`, for which the inhibition was 5.2%.

Take `Cc1ccc(S(=O)(=O)N[C@@H](Cc2ccccc2)C(=O)N2CCC(C(=O)N[C@H](C(=O)O)C(C)O)CC2)cc1` (stereo not given in full): the inhibition was -6.49%.

In the case of `O=c1[nH]c2ccccc2n2c(-c3ccccc3)nnc12`, the inhibition was 57% (active).

`CC(C)OC(=O)CN1C(=O)C(=O)c2ccccc21`: the inhibition is 3.82%.

As to `Cc1ccc(OS(=O)(=O)c2ccc(-c3csc(C)n3)s2)c(C)c1`, the inhibition is 2.53%.

Take `O=C(NCc1ccccn1)c1ccc2nc(-c3ccco3)c(-c3ccco3)nc2c1`: the inhibition was 106% (active).

For the molecule `COC(=O)c1sc(=S)n(-c2ccc(Cl)cc2)c1C`, the inhibition was 1.56%.

For the molecule `CC(=O)N1c2ccc(S(=O)(=O)N3CCC(C(=O)NC4CCCCC4C)CC3)cc2CC1C` (stereo not given), the inhibition is 2%.

Regarding `Cc1ccc(C(=O)NC(=S)NCCN2CCOCC2)cc1`, the inhibition is 6.07%.

Turning to `COc1ccccc1C(=O)N/C(=C/c1ccco1)C(=O)Nc1ccc(C(=O)O)cc1`, the inhibition was 12.1%.

Turning to `COc1ncnc2c1N=C1CC(C)(C)CC(N)=C1S2`, the inhibition is 191% (active).

Turning to `COCCn1c(N)c(NCc2ccccc2)c(=O)[nH]c1=O`, the inhibition was 73.5% (active).

Turning to `COc1ccc(NC(=O)CN(C)C(=O)c2cc(-c3ccc(C)o3)nc3ccccc23)cc1`, the inhibition is 4.98%.

For `O=C(CCS(=O)(=O)c1ccccc1)NC1CCCC1`, the inhibition is -0.76%.

For `O=C(O)CCn1c(Cc2ccccc2)nc2ccccc21`, the inhibition is 1.68%.

Consider `CCn1c(=S)sc2c(=O)n(CC(=O)Nc3cccc(Br)c3)c(C)nc21`, for which the inhibition is -2.89%.

On to `COc1ccc(Cl)cc1C(=O)OCC(=O)NCc1cccs1`, for which the inhibition is -2.56%.

With `O=C1c2ccccc2C(=O)N1CCC(O)C[N+](=O)[O-]` (stereo not given), the inhibition was 0.99%.

On to `COc1ccc(Cl)cc1NC(=O)CCS(=O)(=O)c1cc2c(cc1C)NC(=O)CO2`, for which the inhibition was 8.54%.

Take `CC(C)CCN1CCN(Cc2cn[nH]c2C2CCCCC2)CC1CCO` (stereo not given): the inhibition was -6.25%.

Take `COc1ccc(NC(=O)c2cc(-c3ccc(C)o3)nc3ccccc23)cc1`: the inhibition was 22.5%.

Regarding `CCC(=O)c1cc(F)ccc1OCC(=O)Nc1ccc2c(c1)OCCO2`, the inhibition is -2.34%.

For the molecule `O=C(NCCC1CCCCN1S(=O)(=O)c1ccc(Cl)cc1)C(=O)NCc1ccco1` (stereo not given), the inhibition was 9.57%.

For `Cc1[nH]c2ccccc2c1CCN(Cc1cccs1)C(=S)NC(C)(C)C`, the inhibition was 7.74%.
